In the library only some 5.8% were active in any assay of this set; here they are far more common.
ALOX12 inh = inhibitors of human 12S-lipoxygenase ALOX12. purified 12hLO, xylenol orange hydroperoxide absorbance. 580,000 tested, 1.1% active. Potency, µM (series often up to 108 µM), hits mostly inhibitors
Target sequence (P18054 whole entry, looked up): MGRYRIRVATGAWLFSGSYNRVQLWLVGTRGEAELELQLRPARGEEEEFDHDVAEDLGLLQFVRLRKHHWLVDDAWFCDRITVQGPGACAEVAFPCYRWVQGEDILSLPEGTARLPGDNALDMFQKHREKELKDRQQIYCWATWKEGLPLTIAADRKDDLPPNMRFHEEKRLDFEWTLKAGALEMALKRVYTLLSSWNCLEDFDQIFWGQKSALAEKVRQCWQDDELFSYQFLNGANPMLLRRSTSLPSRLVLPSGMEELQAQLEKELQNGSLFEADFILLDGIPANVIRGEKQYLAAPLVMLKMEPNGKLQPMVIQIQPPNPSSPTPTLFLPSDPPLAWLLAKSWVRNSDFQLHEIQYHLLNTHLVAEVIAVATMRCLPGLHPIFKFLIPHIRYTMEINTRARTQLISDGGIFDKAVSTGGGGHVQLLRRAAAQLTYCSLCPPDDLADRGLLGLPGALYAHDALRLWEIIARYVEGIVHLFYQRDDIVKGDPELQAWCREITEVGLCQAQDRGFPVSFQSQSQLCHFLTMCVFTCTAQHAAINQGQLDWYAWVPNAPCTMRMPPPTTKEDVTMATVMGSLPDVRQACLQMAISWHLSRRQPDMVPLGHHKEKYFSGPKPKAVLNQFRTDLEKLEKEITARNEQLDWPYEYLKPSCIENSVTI
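Hydroperoxide product was detected by ferrous iron/xylenol orange as the 573 to 405 nm absorbance ratio. Arachidonic acid at 40 uM (final) was turned over for 30 min at room temperature by 150 nM human 12hLO, pH 7.0 Hepes buffer, after 15 min compound preincubation.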
KB-V1 cytotox = KB-V1 MDR subline cytotoxicity; KB-V1 MDR cells viability, CellTiter-Glo, 72 h; Potency, µM (top dose mostly 46.1 µM), actives largely listed as cytotoxic; 400,000 tested, 3.4% active; AID 1347076; further: nearly all actives have a fitted effect of over 60% in size
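Luminescent ATP read-out (CellTiter-Glo, 10 min) measures survival of drug-selected KB-V1 MDR cells after 72 h, 37 degrees C compound exposure. Medium: phenol-red-free DMEM, 10% FBS. Values from fitted concentration-response curves.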
PINK1 modulator = PINK1 expression modulation; PINK1 immunofluorescence, high-content cytometry, 24 h; Potency, µM (titrated, usually from 76.6 µM), usual class: activators; 410,000 tested, 0.2% active; active means well fitted activation curve with a large enough effect; inconclusive means small, poorly fitted or top-dose-only effect; cell line not stated here; further: nearly all actives have a fitted effect of over 65% in size
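Decision-based qHTS: stable cells, 24 h exposure to five compound concentrations, CCCP as control. Fixed cells stained for PINK1 plus nuclear, mitochondrial and cell markers, cytometer read.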
SW480 rerep = DNA re-replication induction in SW480 cells; SW480 DNA re-replication, Hoechst DNA content imaging, 48 h; Potency, µM (top dose mostly 46.1 µM), usual class: activators; 340,000 tested, 1.8% active; further: nearly all actives have a fitted effect of over 55% in size
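Image-based DNA-content assay: after two days of treatment, nuclei were labelled with the DNA dye Hoechst and imaged, and hits were compounds raising the count of nuclei showing high fluorescence intensity.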
MCF10A rereplic = inducers of DNA re-replication in MCF 10A breast cells | MCF 10A DNA re-replication, Hoechst nuclear intensity, 48 h | Potency, µM (highest dose often 46.1 µM), hits mostly activators | 350,000 tested, 2.9% active; further: nearly all actives have a fitted effect of over 50% in size
KB-3-1 cytotox = kills parental KB-3-1 adenocarcinoma cells | KB-3-1 viability, CellTiter-Glo ATP luminescence, 72 h | Potency, µM (series often up to 46.1 µM), hits mostly cytotoxic | 400,000 tested, 1.4% active; further: nearly all actives have a fitted effect of over 60% in size
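Multi-concentration cytotoxicity screen in KB-3-1 cells grown in DMEM lacking phenol red with 10% FBS. After 72 h at 37 °C with compound, ATP-dependent luminescence was recorded.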
Numbers stand for hits; . = inactive; ? = inconclusive; / = no result shown; [ ] = another dose, or the depositor's remark. Unless noted, the call rests on the fitted dose curve; in most records, active means well fitted curve in the direction sought with a large enough effect; inconclusive means small, poorly fitted or top-dose-only effect, or another doubt; inactive means no such curve, though single readings can be large; an effect the other way counts as inactive or inconclusive.

SMILES	ALOX12 inh	KB-V1 cytotox	PINK1 modulator	SW480 rerep	MCF10A rereplic	KB-3-1 cytotox
Cc1oc(-c2ccc(C(=O)NCc3ccccc3Cl)cc2)nc1CN1CCc2ccccc21	.	?	.	/	/	5.8µM
O=C1c2ccccc2C(=O)N1CCc1csc(-c2cccc(F)c2)n1	.	16µM	.	.	?	.
CC(C)OCCCNc1ncnc2c1[nH]c1ccccc12	.	?	.	.	.	7.3µM
CCn1c(CNc2ccc(F)cc2)nnc1SCC(=O)Nc1ccc(OC)cc1OC	.	?	.	.	.	.
N#Cc1ccc(/C=N/Nc2cccc(Cl)c2)cc1	2.5µM	/	/	/	/	/
O=C(Nc1cccc2c1CCCC2)c1ccc2ccccc2c1	.	/	/	/	/	/
CC(C)C(CNC(=O)c1cc(=O)c2ccccc2o1)N1CCOCC1 (centres undefined)	.	/	/	/	/	/
CC(C)=CC(O)C/C(C)=C/COc1ccc2ccc(=O)oc2c1 (centres undefined)	.	13µM	.	.	?	5.8µM
CCN(CC)Cc1c(O)c(Cl)cc2c(C)cc(=O)oc12	.	.	.	.	?	.
CCn1c(=O)c(=O)[nH]c2cc(C(=O)N3CCC4(CC3)OCCO4)ccc21	.	/	/	/	/	/
Cc1ccc(/C=C2/SC(=S)N(CCC(=O)N3CCN(C)CC3)C2=O)cc1	.	.	.	.	.	?
CNC(=O)COC(=O)c1cc(-c2ccco2)nc2ccccc12	?	?	.	?	.	.
Nc1nc(Sc2ccc([N+](=O)[O-])c3nonc23)c2[nH]cnc2n1	32µM	?	.	?	?	2.1µM
O=C(CCl)Nc1ccccc1C(=O)c1ccccc1	.	.	.	15µM	7.3µM	.
CN(C)c1ccc(/C=C/c2ccnc3ccccc23)cc1N	/	.	.	/	/	.
CN1CCN(C(=O)CCN2C(=O)S/C(=C/c3ccc(Cl)cc3)C2=O)CC1	.	?	.	.	?	.
O=C(Nc1ccc2snnc2c1)Nc1cccc2ccccc12	.	?	?	.	?	20.6µM
CCOC(=O)N/N=C/c1c(C)c(C(=O)c2ccc(F)cc2)n2ccccc12	.	.	.	.	.	.
Cn1c(CN(CCN2CCCCC2)CC2CCCN(C3CCCC3)C2)nc2ccccc21 (centres undefined)	.	/	/	/	/	/
Nc1ccc(C#Cc2c(-c3ccsc3)oc3ccc(N4CCOCC4)cc23)cc1	.	.	.	.	13µM	.
Cn1c(=O)c2c(nc(N3CCN(c4ccccn4)CC3)n2Cc2ccccc2F)n(C)c1=O	.	/	/	/	/	/
Cn1c(CC(=O)NCCO)c(Sc2ccccc2)c2ccccc21	.	.	.	.	.	.
CCc1ccc(-n2c(SCC(=O)c3ccc4c(c3)NC(=O)CO4)nc3ccccc3c2=O)cc1	.	?	.	.	.	21µM
O=C(Nc1cccc([N+](=O)[O-])c1)c1cc2ccccc2cc1O	?	?	2.5µM	?	?	13µM
COc1cccc(/C=N/n2c(C)nc3ccccc32)c1OC	.	12µM	.	.	.	.
SMILES	ALOX12 inh	KB-V1 cytotox	PINK1 modulator	SW480 rerep	MCF10A rereplic	KB-3-1 cytotox
O=C(CSc1c(Cl)cccc1Cl)NC1CCCc2ccccc21 (centres undefined)	?	15µM	.	.	.	.
COc1ccc(C2CC(c3ccccc3Cl)=NN2c2ccc(S(N)(=O)=O)cc2)cc1 (centres undefined)	?	.	.	2.31µM	?	.
CCOC(=O)C1=C(N)Oc2cc(O)ccc2C1c1cccc(Cl)c1 (centres undefined)	?	?	.	?	5.8µM	?
CCC(=O)N1CCC(C(=O)Nc2ccc(S(=O)(=O)N3CCCC3)cc2)CC1	.	/	/	/	/	/
Cc1cccc(Nc2n[nH]c(=S)s2)c1C	6.3µM	.	/	.	.	.
O=C(Cc1c(F)cccc1Cl)NCc1cccc(C(=O)Nc2ccccc2)c1	.	/	/	/	/	/
CC(C)(C)c1ccccc1	.	/	/	/	/	/
CCCCN(C(=O)c1ccc(-c2ccc(Cl)cc2)o1)c1c(N)n(CCCC)c(=O)[nH]c1=O	?	.	.	.	.	.
Cc1ccc(C(=O)Nc2ccc(-c3nc4ccccc4s3)cc2)c(C)c1	.	/	/	/	/	/
Cc1ccc(C)c(N2CCN(C(=O)C3CCN(S(=O)(=O)c4c(C)noc4C)CC3)CC2)c1	.	?	.	?	.	8.2µM
O=C(Nc1ccc2c(c1)OCCO2)c1ccc(Br)c(S(=O)(=O)N2CCOCC2)c1	.	?	.	.	?	.
CCOCCCNC(=O)/C(C#N)=C/c1ccc(C(=O)OC)cc1	.	.	.	.	.	.
N#Cc1c2nc3ccccc3nc2n2cc(NC(=O)c3ccc(F)cc3)ccc12	39.8µM	.	.	.	.	.
COc1ccc(C(=O)Oc2cccc(/C=N/NC(N)=S)c2)cc1	40µM	.	.	?	.	.
CC(C)n1cnc2nc(CSc3ccc(NC(=O)c4cccc(F)c4)cc3)cc(=O)n21	.	/	/	/	/	/
COc1ccc(NC(=O)COc2ccccc2Cl)c2cccnc12	.	/	/	/	/	/
CC(Nc1nc(-c2ccc(F)cc2)cs1)c1nc2cc(Cl)c(N3CCCCC3)cc2n1CCOCCO (centres undefined)	.	.	.	.	.	?
Cn1c(C(=O)N(Cc2ccccc2)Cc2cccs2)cc2sccc21	.	15µM	.	.	16µM	.
COc1cc2nc(Nc3ccc(C)c(C)c3)nc(N)c2cc1OC	?	.	.	?	?	.
CN1C(=O)C(CC(=O)Nc2ccc(Cl)cc2)N(Cc2ccco2)C1=S (centres undefined)	?	.	.	.	21µM	.
CN1Cc2c(N3CCOCC3)nc3sc(C(=O)c4ccccc4)c(N)c3c2CC1(C)C	.	.	.	?	21µM	.
Cc1nc(C(F)(F)F)ccc1C(=O)N1CCC1(C)C(=O)NS(=O)(=O)c1cccc(F)c1 (centres undefined)	44.7µM	.	.	/	/	.
COc1ccc(CNC(=O)C2Cc3c(-c4ccc5c(c4)OCO5)ccnc3O2)cc1OC (centres undefined)	.	9.2µM	.	/	/	20.6µM
COc1ccc2[nH]cc(CCNc3ccnc(-c4cccc(NS(C)(=O)=O)c4)n3)c2c1	40µM	/	.	/	/	/
Cc1oc(-c2ccccc2)nc1COc1cc(Cl)ccc1Cl	.	/	/	/	/	/
SMILES	ALOX12 inh	KB-V1 cytotox	PINK1 modulator	SW480 rerep	MCF10A rereplic	KB-3-1 cytotox
CC(C)c1ccccc1Cc1cc(C(=O)Nc2ccc(S(=O)(=O)c3ccccc3C(C)(C)C)cc2)c(O)c(O)c1O	9.68µM	/	/	/	/	/
CCCCCOc1ccc(NC(=O)c2cc(SC)ccc2Cl)cc1	.	?	14µM	.	.	?
CCN1CCN(CC(=O)NCc2ccc3[nH]c(-c4ccc(F)cc4)c(C)c3c2)CC1	.	/	/	/	/	/
COc1ccc(-c2nc3c(C)cc(Br)cn3c2CC2CCCCC2)cc1OC	7.1µM	.	.	/	/	.
CCN(CC)c1cc(C)c2cc(NC(=O)c3cc(OC)cc(OC)c3)ccc2n1	.	.	.	/	/	.
COC(=O)c1ccccc1NC(=O)CC(NCc1ccccc1)C(=O)O (centres undefined)	?	.	.	21µM	.	.
